Among the data in publication PMC12864922, “TDP-43 directly inhibits mRNA accumulation in neurites through modulation of mRNA stability” are binding signal values, retold here.

B1: ENSMUSG00000031028.59|Tub|169:181;199:203 (ssRNA)
RNA: GGGAGUUCUACAGUCCGACGAUCGCUUCGAUAUCCGCAUGCUACCCAGUCCUGGGUCAGUCCCCUGCUGCAGUGGUGUUAUCACACCGGAAAGCCUCUUCACCUGGAGGUACAGAGGGAGAGGAAGCACAAGCCUGGCUGCUGUGGCUCAGCCAUCCACUCAGCCUACGAGUCAGAGACAGUGGGUGUCCCGGGAAGCAGGGGUACAGUGACACACACACAUACUACAGGGCACUCAAGCUCAUACUAGAAAAAGCUCUGGUGGUCAGCAGAAAGCACUCCCACUUCAAAAGGGCCCAUUAGGCUCUUGCGGUCGCACUAGUGUGGAAUUCUCGGGUGUCAAGG
B2: ENSMUSG00000034801.92|Sos2 (ssRNA)
RNA: GGGAGUUCUACAGUCCGACGAUCGCUUCGAUAUCCGCAUGCUACAGAGCAAGUCCCAGGACAGCCAGGGCUACACAAAAAAACCUUGUCUCAAAAGUCAAAAUACAAACAAAAGAGAGAAAAGGAAGGAAGGAAAGAAUUUGAAAUAUUAAAAUGCAAAAGCCCUUCACCAUAGCCCCCAGGUGAUCAGCAGCAUUGCUUCCUCGGCUCCCCAGUGCUGCCCUAGGCCAGUAUAAAGACUCUGUAUUGCACUGUAGACUCUGCUAGCAGACGGCACUGAGAGGAGCCAGCGCUCGAGGGCGUUCUCUUGCGGUCGCACUAGUGUGGAAUUCUCGGGUGUCAAGG
B3: ENSMUSG00000090935.132|Synj2bp|162:172 (ssRNA)
RNA: GGGAGUUCUACAGUCCGACGAUCGCUUCGAUAUCCGCAUGCUAUCUCUCUCUCACUCACCAUCUCUGACAUCCUCCCAUAUUCUUUCUCCUCCACAUAGCCAAUACAAGAUUUAAAGUGACUGCUUAUCACCCAAAACCCUGCUAUUCAAAAUCUCCUAUUCUAAUGGAAGAGUACAGGGGUUAUUUGAAGAAAAGCUGUGGUGCACACACACACGGGGAAGCCUUGCUUAGAAUGAAUGAGAAGUUACAUAUUUUACUAGGACUGCCAAUAAAAACUCAGCUAUCAUCCAAAGAGGAAAAGCCUCUUGCGGUCGCACUAGUGUGGAAUUCUCGGGUGUCAAGG
B4: ENSMUSG00000029028.117|Lrrc47 (ssRNA)
RNA: GGGAGUUCUACAGUCCGACGAUCGCUUCGAUAUCCGCAUGCUAGCUCCAAUGUGACUCUCCUGUCUCCUGUCCUCAUGGAUCACUCAGUAACUGCUGGGGAUGUUCUGAAUCAUGUGGCCUGUGGCCGUGCUGGAGAGUCAGGUUGAACGCAGGCAUUCUAUUGAACAGUAUUUAUUUUUCUACAACAUGUUAAUAGAAUUUUUUUUUAAAUCAGCUGUGCAUAGACAGUUGAGAACAUCAUGUUGUGAGUGUAAUCUUCUUAGAGCUUGUUUCCAGGCACCGUGCUGCCGCCAUGCUCCCAGCUCUUGCGGUCGCACUAGUGUGGAAUUCUCGGGUGUCAAGG
B5: ENSMUSG00000029028.162|Lrrc47|217:221 (ssRNA)
RNA: GGGAGUUCUACAGUCCGACGAUCGCUUCGAUAUCCGCAUGCUAGCCUUCCACGGCUGUGCUUGGAACUGUAGUGCUGGUCGUUGUUGGCACAUCUGCGCCUUGGCCAAGGAAGUUAUCUAUGUCCGUGUAGUCCUUUGUAGUCAGACAGAUGCUUCGUGGACUGUGCCUCACACAUGGCCCUGCAGGCUCCAUGUCAGCGUGUCCCACUAUUCAUGUCCCAUCUCUGUGCAUCCUGACUGCGCACAUCCCAUCUCCGCAACACAACGCAUCUGUACCAGCACACAGCUGCCAUCCCUCGAGCCCUCUUGCGGUCGCACUAGUGUGGAAUUCUCGGGUGUCAAGG
B6: ENSMUSG00000004113.139|Cacna1b|48:52;226:230 (ssRNA)
RNA: GGGAGUUCUACAGUCCGACGAUCGCUUCGAUAUCCGCAUGCUACACCAGUGAUCUCACGUCUCUUGUGGUCUUGGAGUCAAAUAGCACAUCAUACUAGAGAUGCGCUCAAGGGCCUGCCUUUCACCUACACUGUCACCAUAACAGGGACCAAAUCUGGAGGAUGUCCUUGCUGUUGAUUCUGGUUUUCAGUCACAACACUUUCACUGUUUGUCAUUUCUAUGUAGUUGAUCUAGAAAAAGCAGAAAUCAAAACAGGAAAGGAAAUGUUACACAAACUUUAAAAAAAAAGUCAACAUGUAGGAACUCUUGCGGUCGCACUAGUGUGGAAUUCUCGGGUGUCAAGG
B7: ENSMUSG00000031028.90|Tub|13:17;146:150 (ssRNA)
RNA: GGGAGUUCUACAGUCCGACGAUCGCUUCGAUAUCCGCAUGCUAGGCACUCAAGCUCAUACUAGAAAAAGCUCUGGUGGUCAGCAGAAAGCACUCCCACUUCAAAAGGGCCCAUUAGGCCCAAAGGGGGUUAGGAGUGGUAGGGAUAGGUGCGUGGCAGGUCCCUGCUAGGAUUGCAGGGGCCUGGCCAACACAAUUAGCUGGAGGCUUAGAAUGCUAGCUCAUUUGUUGCUACAGAUUUGCCCAGUGCUUGCACACGUAAGAACCCAGCUCUCAAGGCCAAAUAUCUGAGUGGAUGGGGAUGACUCUUGCGGUCGCACUAGUGUGGAAUUCUCGGGUGUCAAGG
B8: ENSMUSG00000061578.112|Ksr2 (ssRNA)
RNA: GGGAGUUCUACAGUCCGACGAUCGCUUCGAUAUCCGCAUGCUAACCCUUCUCCCAUUUUGUAAGAACACUGUUCUAACUCACCUCAUGCCCACGCUACCCUGGGCAACUGGAGAACACCAUAGCGUUUCAGCUGAUGUGACAUUUGGUGUGACCUUUACCAGUUCACCAUCAUUCAUGGCUUCCCCCAAAGUCCCGAGUCCUGAGAACCGGGGCUGUGGCAAGAGAGUUCUGGUGUGUUCUCUCUGUGGGGCUAGCAAUGCCGGGGUUAAGUUCUCCCUCGGUGAUGGAGACGGUCCUGGGUACUCUUGCGGUCGCACUAGUGUGGAAUUCUCGGGUGUCAAGG
B9: ENSMUSG00000090935.58|Synj2bp (ssRNA)
RNA: GGGAGUUCUACAGUCCGACGAUCGCUUCGAUAUCCGCAUGCUACACAGGUUACCAGUGCAGAAUGGACCUAUAGUACAUCGAGGUGAAGGAGAGCCAAGUGGAGUUCCUGUAGCUAUGGUGCUGCUACCAGUGUUUGCCCUCACCAUGGUAGCAGUUUGGGCCUUCGUGAGAUACCGAAAGCAGCUUUGAAAUGCUUGCUGUCUUCCAGUGUGUCCAAUGAACUCUCUCUCUCACUCACCAUCUCUGACAUCCUCCCAUAUUCUUUCUCCUCCACAUAGCCAAUACAAGAUUUAAAGUGACUGCUCUUGCGGUCGCACUAGUGUGGAAUUCUCGGGUGUCAAGG
B10: ENSMUSG00000042529.499|Kcnj12 (ssRNA)
RNA: GGGAGUUCUACAGUCCGACGAUCGCUUCGAUAUCCGCAUGCUACUGGACCAUGUACAGGGCUCCCUGGGGCUUGUCCUCAGGGGCAGAGAAGGACAUGGUGGCAGCAGCACUGAGAACAGGAGCAUGGCCUCUCUCAGACCCCAGGGCAGUCAUUCAGUCUUUUCCAUGGACACUCCCCACCGCUCCACAUACUGCCUCCGCCUCAUUCUUGGGCUCUUCCUGCCUUGCUGUCUUUCCUUCCACACAGAAGCACCAAGCAUCAUCCAUUCCCAUAGGCAAGCCCAGGGCACUCCCAGAGCUCCCUCUUGCGGUCGCACUAGUGUGGAAUUCUCGGGUGUCAAGG
B11: ENSMUSG00000061578.701|Ksr2 (ssRNA)
RNA: GGGAGUUCUACAGUCCGACGAUCGCUUCGAUAUCCGCAUGCUAUACUCCCAGAUCUGGGGUGAUCUCUUGAGGUGCCUUCCUGUAGUCUCUUGUGUCAUCUUCUUCUAAGACCACUAAUAACACCGCCUUUCUCCUUGAUCCGGGCCUCAGACCUCUUCAGAGAUUCUUUCUCUGAAUGUACGUGGGGGACUCCAACAGAUGUUGGGAGAAGACUCAAUAUGAGCAUACGGGGUCAUUGUUCAAUCCUGUAUCAAGACCUUGGAGUUGUCUAAGGCUGUGGGUUUUAAAUACCUGCUGCAGGCCUCUUGCGGUCGCACUAGUGUGGAAUUCUCGGGUGUCAAGG
B12: ENSMUSG00000032194.16|Kank2 (ssRNA)
RNA: GGGAGUUCUACAGUCCGACGAUCGCUUCGAUAUCCGCAUGCUACAGCCACAAGCCACGCAUCAAACCGUCCCUCCUCCAUCCCUCUGUCCCAUUCUGCCUCGGCAUUCCUCAGCCCCUGAACUUCCCUGAGGGAGCCCUGACAUCUACCAGGCUCAAGCUCCUGGAAGCCUUUCCCAGCACCCUGGGUUCAAAGCCAGAAAGCCAAGCUACAUUCUCCUCCCAGUUGGCACCAGUUGACAACGCCUUGGGUGUGGGUUUCUUGUAAAGAACAUAGAGAACAAUCAGCCGGCAAUUAUGGGAGGCUCUUGCGGUCGCACUAGUGUGGAAUUCUCGGGUGUCAAGG
B13: ENSMUSG00000034801.130|Sos2 (ssRNA)
RNA: GGGAGUUCUACAGUCCGACGAUCGCUUCGAUAUCCGCAUGCUAGGCACUGAGAGGAGCCAGCGCUCGAGGGCGUUCUCACGCCUGACUGAUAGAUACCUUUUUAGGGUGAUGAACUUACACAGAUGCAGAAGAUAUGGGGUGGUGGUCCUGGGUUUUAACCCUCUGACCGUCUUCUAGCUUCUAAUUUUGUUUGGUUUUUACAUCUAGGAGACUUAGGAAUAAUACCCACUGUUCUUAAACUCUUUGAGACCAUGUCUUAAAUGUCAGUAUUUGCUGCUGAAGACAAAAACGGAAAAUAGAAUCUCUUGCGGUCGCACUAGUGUGGAAUUCUCGGGUGUCAAGG

Over roughly 9,900 sequences, “r (bound/input frequency ratio)” has its median near 0.7; the highest 2% begin near 6.5. This is one part of a sample in which the highest values are shown more often than they occur.

Sequence of TDP-43 (Q13148 whole entry): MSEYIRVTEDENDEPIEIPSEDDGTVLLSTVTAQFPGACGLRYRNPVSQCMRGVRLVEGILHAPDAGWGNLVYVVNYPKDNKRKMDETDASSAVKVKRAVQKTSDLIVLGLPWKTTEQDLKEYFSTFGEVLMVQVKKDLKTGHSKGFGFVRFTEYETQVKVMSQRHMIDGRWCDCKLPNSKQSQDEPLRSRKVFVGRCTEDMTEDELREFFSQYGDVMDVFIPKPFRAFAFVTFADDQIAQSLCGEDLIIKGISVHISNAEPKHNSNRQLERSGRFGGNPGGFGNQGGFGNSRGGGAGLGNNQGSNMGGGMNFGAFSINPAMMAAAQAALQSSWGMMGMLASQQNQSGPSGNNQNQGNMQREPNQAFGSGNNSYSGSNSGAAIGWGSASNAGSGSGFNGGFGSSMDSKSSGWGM

In the test the target is TDP-43 (Homo sapiens, UniProt Q13148 1-414). In words: RNA Bind-n-Seq with designed 260-mer pool; 25 mM Tris-HCl, 150 mM KCl, 3 mM MgCl2, BSA (printed 500 mg/mL), 20 units/mL SUPERase IN; pH not stated; 500 nM RNA pool, 1 h, 4 C; TDP-43 5, 50, 500 nM; high values mean tight binding. The settings on record: protein: recombinant; tags: SBP (GST cleaved off with PreScission; pGEX-GST-SBP). In short, it runs like this:
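Recombinant SBP-tagged TDP-43 at 5, 50 or 500 nM was captured on streptavidin beads, then incubated 1 h at 4 °C with 500 nM of an in vitro-transcribed 260-nt 3′ UTR oligo pool in 25 mM Tris-HCl, 150 mM KCl, 3 mM MgCl2, BSA and SUPERase IN. Bound RNA was washed, eluted with biotin, reverse transcribed, PCR-amplified and sequenced. Binding is R, each oligo's mapped-read-normalized abundance in the bound sample divided by its abundance in input. Duplicates used two independent protein batches.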
As to B1, the binding signal is 0.754 R (bound/input frequency ratio).

On to B2, for which the binding signal is 0.552 R (bound/input frequency ratio).

Regarding B3, the binding signal was 0.765 R (bound/input frequency ratio).

In the case of B4, the binding signal was 0.231 R (bound/input frequency ratio).

Consider B5, for which the binding signal was 0.706 R (bound/input frequency ratio).

On to B6, for which the binding signal was 0.174 R (bound/input frequency ratio).

As to B7, the binding signal is 1.27 R (bound/input frequency ratio).

Consider B8, for which the binding signal is 0.565 R (bound/input frequency ratio).

Turning to B9, the binding signal was 1.69 R (bound/input frequency ratio).

Take B10: the binding signal is 1.51 R (bound/input frequency ratio).

Take B11: the binding signal is 0.292 R (bound/input frequency ratio).

For B12, the binding signal was 1.15 R (bound/input frequency ratio).

Regarding B13, the binding signal is 0.376 R (bound/input frequency ratio).
